Bioassay records from PubChem BioAssay.
VACV mCherry inh: vaccinia inhibition (mCherry reporter). Vaccinia virus mCherry reporter infection, fluorescence. Potency, µM (titrated, usually from 36.5 µM), usual class: inhibitors. hit rate 0.63% among 310,000. AID 720579; calls by dose curve; tested in A549 cells; note: nearly all actives have a fitted effect of over 35% in size
HCMV antiviral: human cytomegalovirus inhibition | HFF cells, HCMV-luciferase reporter, 72 h; active compounds read low | activity change, negative = inhibition, % at 57.5 µM | hit rate 4.5% among 410,000 | AID 1259415; in the data active = activity change below about -60%; inconclusive = no clear call, values can overlap the other calls; inactive = above about -39%
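Steps: HFFs plated, 16 h 37C; compounds added; HCMV-luciferase added to MOI 1 PFU/cell; 72 h 37C; OneGlo reagent, 5 min room temperature; luminescence read, normalized to controls.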
Vaccinia Venus: inhibitors of vaccinia virus (Venus reporter); Vaccinia virus Venus reporter expression, fluorescence; Potency, µM (top dose mostly 36.5 µM), hits mostly inhibitors; hit rate 0.46% among 330,000; AID 720580; calls by dose curve; tested in A549 cells; note: nearly all actives have a fitted effect of over 30% in size
Tb PYK inh: blocks Trypanosoma brucei pyruvate kinase; Q57TT1; TbPYK enzyme, Kinase-Glo Plus ATP luminescence, 45 min; Potency, µM (series often up to 76.8 µM), most hits filed as inhibitors; hit rate 0.12% among 410,000; AID 624173; note: nearly all actives have a fitted effect of over 50% in size
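Luminescent Kinase-Glo Plus end-point after 45 min room-temperature reaction of T. brucei pyruvate kinase started with 130 uM ADP (final). Buffer TEA 50 mM pH 7.2 with KCl, MgCl2, BSA, Tween-20; titration-based qHTS with fitted concentration-effect curves.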
LmPK inhibitor: LmPK (Leishmania mexicana) enzyme inhibition; Q27686; purified LmPK, Kinase-Glo ATP luminescence, 1 h; Potency, µM (series often up to 57.5 µM), hits mostly inhibitors; hit rate 0.37% among 290,000
Target sequence (Q27686 whole entry, looked up): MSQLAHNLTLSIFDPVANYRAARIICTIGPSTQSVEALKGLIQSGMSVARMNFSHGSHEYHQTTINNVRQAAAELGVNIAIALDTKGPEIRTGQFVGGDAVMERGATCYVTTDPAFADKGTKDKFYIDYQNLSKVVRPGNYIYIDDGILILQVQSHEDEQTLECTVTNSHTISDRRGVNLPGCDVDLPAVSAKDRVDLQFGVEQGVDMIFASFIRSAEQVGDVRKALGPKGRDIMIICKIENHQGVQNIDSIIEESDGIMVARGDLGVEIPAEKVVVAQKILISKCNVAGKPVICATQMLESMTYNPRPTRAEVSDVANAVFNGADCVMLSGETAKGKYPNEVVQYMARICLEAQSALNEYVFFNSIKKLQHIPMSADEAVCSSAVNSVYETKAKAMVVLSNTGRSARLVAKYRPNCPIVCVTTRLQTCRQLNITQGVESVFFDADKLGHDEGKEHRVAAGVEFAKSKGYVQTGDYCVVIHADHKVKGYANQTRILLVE
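Pyruvate kinase activity monitored as ATP production (luciferase luminescence). Conditions: 0.1 nM enzyme, 0.5 mM PEP, 0.1 mM ADP, 1 h, RT; normalized against uninhibited and no-enzyme wells.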
Large screens that a line does not name were inactive; ! = not active in a repeat. Hits are enriched below; roughly 5% of the tested compounds scored in any of these assays. Unless noted, calls come from the whole dose curve; as a rule, active = well fitted curve in the direction sought with a large enough effect; inconclusive = small, poorly fitted or top-dose-only effect, or another doubt; inactive = no such curve, though single readings can be large; an effect the other way counts as inactive or inconclusive.

CN(CCc1ccccc1)Cc1c[nH]c2ccccc12	HCMV antiviral -99 (no result: VACV mCherry inh, Vaccinia Venus)
Cc1ccc(NC(=O)CNC(=O)Cn2c(C)cc3ccccc3c2=O)cc1F	none (no result: LmPK inhibitor)
N#Cc1ccc(C2=NC(C(F)(F)F)(C(F)(F)F)c3c(n(Cc4ccco4)c(=O)[nH]c3=O)N2)cc1	HCMV antiviral -85.1 (no result: VACV mCherry inh, Vaccinia Venus, Tb PYK inh)
C=CCC1(CC=C)CCCN1C(=O)c1cc(COc2ccc(C)nc2)on1	HCMV antiviral -76 (no result: VACV mCherry inh, Vaccinia Venus)
O=C(Nc1ccccc1Cl)c1ccc(-n2cccn2)c([N+](=O)[O-])c1	VACV mCherry inh inconclusive
Cc1cccc(-n2nnc3c(=O)n(CC(=O)Nc4cc(C)on4)cnc32)c1	none
CCn1c(=O)c2c(nc3n2CCCN3CCc2ccc(OC)c(OC)c2)n(C)c1=O	none
OC1(c2ccc(Br)cc2)CCNCC1	none (no result: VACV mCherry inh, Vaccinia Venus)
CC1(c2nnc(-c3ccccc3)o2)CC(c2ccc([N+](=O)[O-])cc2)=NO1 (stereo unspecified)	HCMV antiviral -68 (no result: LmPK inhibitor)
O=C(NCCNc1ccc(Cl)cc1[N+](=O)[O-])c1ccccc1F	none (no result: VACV mCherry inh, Vaccinia Venus)
COc1cc(/C=N/NC(=S)NC2CC3C=CC2C3)cc(OC)c1OC (stereo unspecified)	HCMV antiviral -61
O=C(N/N=C1\CCCc2ccccc21)c1ccccc1Cl	none
COc1ccc(Br)cc1C(=O)Nc1ccc(C(=O)NCC(C)C)cc1	HCMV antiviral inconclusive
COc1ccccc1NC(=O)c1nc(S(=O)(=O)Cc2ccccc2)ncc1Cl	HCMV antiviral -113, Vaccinia Venus inconclusive
CC(C)(C)c1ccc(C(=O)N2CCN(CCc3ccccn3)CC2)cc1	none (no result: LmPK inhibitor)
CCOc1ccc(C(=O)NCCS(=O)(=O)N2CCN(c3ccccc3F)CC2)cc1OCC	none (no result: LmPK inhibitor)
COc1ccc(C(=O)Nc2ccc(C)cn2)c(OC)c1	HCMV antiviral -76, LmPK inhibitor 14µM
Cc1cc2ccccc2c(=O)n1CC(=O)N(C)c1ccc(F)cc1	HCMV antiviral -103
N#Cc1c(-c2ccco2)c2c([nH]c1=S)CCCC2	Tb PYK inh 17.8µM (no result: VACV mCherry inh)
O=C1C=C(N2CCN(C(=O)c3ccccc3)CC2)C2(CCCCC2)O1	HCMV antiviral -77
CCCC(=O)NC(c1ccc(OC)cc1)c1c(O)ccc2ccccc12 (stereo unspecified)	VACV mCherry inh inconclusive
CCCCn1c(N)c(N(CC(C)C)C(=O)c2ccc(OCc3c(C)noc3C)cc2)c(=O)[nH]c1=O	none (no result: LmPK inhibitor)
O=C(CCNS(=O)(=O)c1ccc2c(c1)CCN2C(=O)C1CC1)N1CCN(c2cccc(C(F)(F)F)c2)CC1	HCMV antiviral -60 (no result: LmPK inhibitor)
CN(C(=O)COC(=O)Cn1cnc2ccccc21)C1CCCCC1	HCMV antiviral -94 (no result: LmPK inhibitor)
Cc1cc(C(=O)NCCN2CCOCC2)c2ccccc2n1	none (no result: VACV mCherry inh, Vaccinia Venus, LmPK inhibitor)
CNc1ccc(-c2nc(-c3ccccn3)no2)cc1[N+](=O)[O-]	none (no result: LmPK inhibitor)
CCCCCCCCCCCCN1CCSCCS1(=O)=O	none (no result: VACV mCherry inh, Vaccinia Venus, Tb PYK inh, LmPK inhibitor)
COC(=O)[C@H](Cc1ccccc1)N1C/C=C\COc2c(Cl)cc(Cl)cc2S1(=O)=O	none (no result: LmPK inhibitor)
COc1ccccc1/C=C1/C(=O)N(c2ccccc2)N=C1C	none
COc1ccc(CN(CCC(c2ccccc2)c2ccc(OC(C)C)cc2)C(=O)CCl)cc1OC (stereo unspecified)	HCMV antiviral -100, Vaccinia Venus inconclusive
CCSc1nc2ccc(C)cc2cc1C#N	none
O=S1(=O)N(Cc2ccccc2)CCCN1Cc1ccc(F)cc1Cl	HCMV antiviral active (no result: LmPK inhibitor)
COc1ccc(-c2sc3ccccc3c2-c2ccc(OCCN3CCCCC3)cc2)cc1	none (no result: LmPK inhibitor)
Cc1[nH]c2ccc(OC(F)(F)F)cc2c1CCNCc1cccc([N+](=O)[O-])c1	VACV mCherry inh inconclusive, HCMV antiviral inconclusive
COc1ccc(N(C(C)C(=O)N2CCC(Cc3ccccc3)CC2)S(C)(=O)=O)cc1 (stereo unspecified)	HCMV antiviral -74.2
COc1ccccc1C1CN(CC(=O)NCC2OCCc3ccccc32)Cc2ccccc2O1 (stereo unspecified)	none (no result: HCMV antiviral, Tb PYK inh, LmPK inhibitor)
COc1ccc(N2CCN(C(=O)CSc3nnc(-c4cc5ccccc5cc4O)n3C)CC2)cc1	HCMV antiviral -67 (no result: VACV mCherry inh, Vaccinia Venus)
O=C(Sc1cccc2cccnc12)c1ccccc1Br	HCMV antiviral -96.9 (no result: VACV mCherry inh, Vaccinia Venus, Tb PYK inh)
Cc1ccc(-c2nc(-c3ccncc3)no2)cc1	none
CCNC1CCC(Nc2ccnc3cc(Cl)ccc23)CC1 (stereo unspecified)	none (no result: LmPK inhibitor)
COc1cc2c(cc1O)C(Cc1ccc(O)cc1)N(C)CC2 (stereo unspecified)	none (no result: HCMV antiviral, Tb PYK inh, LmPK inhibitor)
COc1ccc(CNCCC(c2ccc(F)cc2)c2ccc(OC(C)C)cc2)cc1OC (stereo unspecified)	VACV mCherry inh inconclusive, HCMV antiviral -97, Vaccinia Venus inconclusive
COc1ccc(/C=C/C(=O)NCCCc2ccccc2)cc1	none
CCn1c(SCC(=O)NC(C)(C)C)nnc1-c1ccncc1	none
COc1ccc(C(O)c2ncc(-c3ccccc3OC)[nH]2)cc1 (stereo unspecified)	none (no result: LmPK inhibitor)
CN(Cc1ccccc1)C(=O)C(=O)c1c[nH]c2ccccc12	HCMV antiviral -70 (no result: LmPK inhibitor)
CCC(=O)NC(c1ccc(C)cc1)c1ccc2cccnc2c1O (stereo unspecified)	VACV mCherry inh inconclusive, HCMV antiviral -98, Vaccinia Venus inconclusive
O=C(Sc1cccc2cccnc12)c1ccc(F)cc1	HCMV antiviral -100.1 (no result: VACV mCherry inh, Vaccinia Venus, Tb PYK inh)
Clc1ccc2c(NCc3ccccc3)ccnc2c1	HCMV antiviral -74
Cc1cccc(/C=N/NC(=O)C2CCCNC2=O)c1 (stereo unspecified)	none
COc1ccc(OC)c(NC(=O)c2nc(S(=O)(=O)Cc3ccc(F)cc3)ncc2Cl)c1	VACV mCherry inh inconclusive, HCMV antiviral -97, Vaccinia Venus inconclusive (no result: LmPK inhibitor)
CCCCC1(C)NC(=O)N(CC(=O)N2CCc3ccccc32)C1=O (stereo unspecified)	none (no result: VACV mCherry inh, Vaccinia Venus, LmPK inhibitor)
CCn1c(SCC(=O)N2CCN(c3ccccc3)CC2)nnc1-c1c[nH]c2ccccc12	VACV mCherry inh inconclusive, HCMV antiviral -75, Vaccinia Venus inconclusive
Clc1ccccc1/C=C/c1nc(-c2ccccn2)no1	HCMV antiviral inconclusive, LmPK inhibitor 4µM
CC1=NN(c2cccc(C(=O)O)c2)C(=O)/C1=C\C=C\c1ccco1	none
CN1CCN(/N=C/c2ccc(-c3ccccc3)cc2)CC1	VACV mCherry inh inconclusive, HCMV antiviral -85.5
CCOc1ccc(Br)cc1C(=O)Nc1ccc(C(=O)NCC(C)C)cc1	HCMV antiviral -80
O=C(COc1nncc2ccccc12)NCC(F)(F)F	none
O=C(O)c1ccc2c3c(cccc13)C(=O)N(c1ccccc1)C2=O	none
OCC1OC(n2ccc3c2ncn2ncnc32)C(O)C1O (stereo unspecified)	VACV mCherry inh inconclusive, HCMV antiviral -95, Vaccinia Venus inconclusive (no result: LmPK inhibitor)
CCOC(=O)CC(=O)CSc1nc(CC)c(C)cc1C#N	HCMV antiviral -89
Cc1ccc(NC(=O)/C=C/c2ccc(S(=O)(=O)N3CCOCC3)cc2)cc1S(=O)(=O)N(C)C	VACV mCherry inh inconclusive, HCMV antiviral -74, Vaccinia Venus inconclusive (no result: LmPK inhibitor)
CCCC(=O)NC(c1ccc(C(C)C)cc1)c1ccc2cccnc2c1O (stereo unspecified)	VACV mCherry inh inconclusive, HCMV antiviral -98
CCOc1cccc(CNCCc2c(C)[nH]c3ccc(OC(F)(F)F)cc23)c1O	VACV mCherry inh inconclusive, HCMV antiviral -101, Vaccinia Venus 10µM
COc1ccc(-c2cnc(C(O)c3ccc(-c4ccccc4)cc3)[nH]2)cc1 (stereo unspecified)	none (no result: LmPK inhibitor)
